Screening results (PubChem BioAssay)
Rab9 prom act – activates the Rab9 promoter; Huh7 Rab9 promoter-luciferase reporter, luminescence, 24 h; Potency, µM (titrated, usually from 9.22 µM), without a hit: top-dose activation, negative = inhibition, hits mostly activators; 320,000 compounds, 2.8% hits; AID 485297; also: % of control where 0% means no effect; nearly all actives have a fitted effect of over 60% in size
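Huh7 cells stably carrying Rab9 promoter–luciferase reporter, plated 1500 cells/well, compound added after 2 h and incubated 24 h at 37 °C; luciferase luminescence then read after 10 min with detection reagent.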
ELG1 genotoxic – inducers of genotoxicity in HEK293T ELG1-luciferase cells. HEK293T ELG1-luciferase reporter, luminescence, 16 h. Potency, µM (doses to about 46 µM), for inactives: at the top dose activity change, positive = activation, most hits filed as activators. 330,000 compounds, 1.3% hits; also: % of control where 0% means no effect; nearly all actives have a fitted effect of over 60% in size
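Luminescence read-out: rising ELG1-luciferase signal, reflecting elevated ELG1 protein under genetic stress, flags genotoxic compounds. Cells were treated for 16 hr at 37 °C before ONE-Glo detection.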
ELG1 repair inh – blocks ELG1-dependent DNA repair in HEK293T cells. HEK293T ELG1-luciferase reporter, luminescence, 16 h; DNA damage induced by 5-fluorouridine. Potency, µM (titrated, usually from 46.1 µM), inactives show at the highest dose activity change, negative = inhibition, hits mostly inhibitors. 330,000 compounds, 2.3% hits. AID 504467; also: % is scaled to controls: 0 for no effect and ±100 for the full control effect; nearly all actives have a fitted effect of over 55% in size
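In this reporter screen, reduction of luminescence relative to DMSO vehicle indicated activity. Compounds and 5-fluorouridine were added together to 2,000 cells per well, incubated for 16 hr at 37 °C, then developed with ONE-Glo.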
FLuc counter – counter-screen for miR-21 project: firefly luciferase inhibitors or activators | P08659 | purified FLuc, Km substrates, luminescence inhibition | Potency, µM (series often up to 57.5 µM), inactives show at the top dose activity change, negative = inhibition, most hits filed as inhibitors | 360,000 compounds, 6.9% hits | AID 588342;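 also: plate controls were vehicle for no effect and reference inhibitor for full effect; nearly all actives have a fitted effect of over 55% in size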
Target sequence (P08659 whole entry, looked up): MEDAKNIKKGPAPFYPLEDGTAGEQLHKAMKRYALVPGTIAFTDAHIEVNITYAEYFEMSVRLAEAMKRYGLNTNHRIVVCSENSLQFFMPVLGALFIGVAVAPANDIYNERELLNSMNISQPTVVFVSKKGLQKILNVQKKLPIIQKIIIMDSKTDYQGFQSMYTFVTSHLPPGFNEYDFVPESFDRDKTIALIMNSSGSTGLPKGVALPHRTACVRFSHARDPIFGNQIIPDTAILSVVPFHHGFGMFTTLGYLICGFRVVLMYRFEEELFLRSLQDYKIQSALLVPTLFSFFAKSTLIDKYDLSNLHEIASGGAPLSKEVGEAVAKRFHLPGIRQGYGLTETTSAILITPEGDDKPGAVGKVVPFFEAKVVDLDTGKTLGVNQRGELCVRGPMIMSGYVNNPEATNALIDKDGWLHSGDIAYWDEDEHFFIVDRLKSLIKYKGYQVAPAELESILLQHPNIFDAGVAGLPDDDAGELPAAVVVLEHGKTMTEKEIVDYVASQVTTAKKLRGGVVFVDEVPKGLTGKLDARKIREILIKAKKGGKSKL
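Biochemical qHTS of compounds, final roughly 60 µM downward over six points, against 10 nM purified firefly luciferase using Km concentrations of substrates (10 uM D-luciferin, 10 uM ATP) in Tris acetate pH 7.5 buffer; luminescence output.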
NPC1 promoter act – activators of NPC1 promoter; Huh7 NPC1 promoter luciferase reporter, 24 h; 320,000 compounds, 2.4% hits; Potency, µM (top dose mostly 9.22 µM), for the others: top-dose activation, actives largely listed as activators; AID 485313; also: % of control where 0% means no effect; nearly all actives have a fitted effect of over 60% in size
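Luminescence from an NPC1 promoter-driven luciferase reporter in stably transfected Huh7 cells was measured after 24 h compound treatment at 37 °C, followed by 10 min ambient incubation with luciferase detection reagent.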
SMN2 splice up – enhancers of SMN2 splice variant expression; HEK293 SMN2-luciferase splicing reporter, luminescence, 30-36 h; Potency, µM (highest dose often 46.1 µM), for the others: at the highest dose activity change, positive = activation, most hits filed as activators; 210,000 compounds, 2.8% hits; AID 1458; also: % of control where 0% means no effect; nearly all actives have a fitted effect of over 55% in size
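HEK293 cells carry an SMN2 […]–luciferase reporter in which exon 7 inclusion puts luciferase in frame. Cells were plated 10-12 h before compound addition, then incubated 30-36 h at 37C. ONE-Glo luminescence was read; sodium butyrate at 4.5 mM final served as control.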
Starred values were filed as active, the others as inactive; ? = inconclusive; · = not tested or not shown; [ ] = remark or other dose. Rows were chosen to be rich in hits. Some 9.2% of all compounds tested hit in one or more screens of this group. Calls follow the shape of the dose curve; as a rule, active = well fitted curve in the direction sought with a large enough effect; inconclusive = small, poorly fitted or top-dose-only effect, or another doubt; inactive = no such curve, though single readings can be large; an effect the other way counts as inactive or inconclusive. Potency is read from the fitted curve at half-maximal effect.

SMILES	Rab9 prom act	ELG1 genotoxic	ELG1 repair inh	FLuc counter	NPC1 promoter act	SMN2 splice up
Cn1ccsc1=NC(=O)c1ccc(Cl)cc1	?	?	?	17µM*	?	14µM*
COc1ccc(CNc2nc(=S)[nH]c3cc(OC)c(OC)cc23)cc1	-2%	1%	-8%	-4%	-1%	·
O=C(c1cc2ccccc2o1)c1cccs1	2.8µM*	16%	?	11µM*	3.5µM*	?
CCCn1c(C)cc(/C=C(\C#N)C(=O)OCC(=O)NC(=O)NC(C)(C)C)c1C	-3%	0%	3%	17µM*	1%	4%
COc1ccc(NC(=O)CSc2ccccc2)c(OC)c1	4µM*	15%	?	27µM*	?	22µM*
CCN1CCN(c2ccc(S(=O)(=O)N3CCOCC3)cc2NC(=O)C(C)Oc2ccc(F)cc2)CC1 (centres undefined)	1%	2%	-9%	-2%	-2%	·
Cc1cc(NC(=O)c2cccc(F)c2)ncc1NC(=O)c1ccco1	2µM*	3.7µM*	?	11µM*	1.3µM*	14µM*
CCOC(=O)c1cc2c(nc1N)CC(C)(CC)OC2 (centres undefined)	3.2µM*	13µM*	?	?	?	?
COc1cc(Br)cc(/C=C/c2ccc3cccc(O)c3n2)c1OC	2%[1.84 µM]	-4%	-15%	?	-1%	·
Cc1cc(NO)nc(-c2ccc(Br)cc2)n1	4.5µM*	?	?	24µM*	?	16µM*
COc1cccc(/C=N/NC(=O)c2oc3nc(-c4ccccc4)cc(-c4ccco4)c3c2N)c1	-5%	-10%	16µM*	?	-4%	·
COC(=O)c1sccc1NC(=O)CC1C(=O)NCCN1C(=O)Nc1ccc(C(F)(F)F)cc1 (centres undefined)	2%	-5%	?	0%	-4%	·
CSc1ccc(CN(C)CC(=O)NCCc2ccccc2)cc1	2%	-3%	-11%	-2%	2%	·
Fc1ccc(CSc2nnc(-c3ccco3)o2)cc1	?	15%	?	?	?	·
O=C(Nc1ccc(-c2nc3ccccc3[nH]2)cc1)C1CCCO1 (centres undefined)	0.32µM*	0.41µM*	?	1.2µM*	0.35µM*	2.2µM*
CCOC(=O)c1cnc(SC)nc1Oc1cccc(NS(=O)(=O)c2ccc(Cl)cc2)c1	-5%	-5%	23µM*	3%	-2%	-15%
CC(=O)Nc1nnc(-c2ccco2)o1	-3%	-12%	-1%	4%	-10%	8%
Cc1nn(CCCC(=O)Nc2cccnc2Cl)c(C)c1[N+](=O)[O-]	2%	-1%	13%	0%	-2%	14%
CCc1nc2ccc(Cc3ccc4nc(CC)[nH]c4c3)cc2[nH]1	10%	0%	-25%	12µM*	-1%	·
COc1cc(C(=O)NCCNc2nc3cc(C)ccc3cc2C#N)cc(OC)c1OC	-3%	-4%	?	0%	-2%	·
Cc1ccc(NC(=O)C2CCN(S(=O)(=O)c3c(C)noc3C)CC2)c(C)c1	·	·	·	-2%	·	-11%
CCn1c(SCc2cccc(OC)c2)nc2ccccc2c1=O	-2%	-9%	2%	-2%	1%	·
CCOc1ccc(-c2ccc(SCc3ccccn3)nn2)cc1	?	-7%	5%	13µM*	?	16%
C/C(=C\C(=O)c1ccc(F)cc1)Nc1ccc(N2CCOCC2)cc1	-10%	15%	-1%	1%	1%	-25%
Cc1nn(-c2ccccc2)c(C)c1/C=C/C(=O)OCC(=O)NC1CCS(=O)(=O)C1 (centres undefined)	19%	8%	?	1%	6%	·
CCOC(=O)Nc1nnc(-c2ccc(OC)c(OC)c2)s1	6%	4%	11%	1%	-3%	5.6µM*
O=C(O)c1cccc(Cn2c(Cl)c(/C=N/NC(=O)c3ccco3)sc2=O)c1	-2%	2%	0%	6%	-4%	·
CC(=O)Nc1ccc(C2CC(c3ccc(Cl)cc3)=NN2c2ccccc2)cc1 (centres undefined)	17%	8%	?	17µM*	11%	·
COc1ccc(C2C(C(=O)Nc3ccc(C)cc3C)=C(C)Nc3nc(SCc4cccc(C)c4)nn32)c(OC)c1 (centres undefined)	·	·	·	1%	·	16%
